Source: PubChem BioAssay (NCI)
Compounds without any hit were thinned out: in the full panel of roughly 83,000, 20% have a hit.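 Values shown are percent growth following 48 h exposure of cells in 96-well plates to a single concentration of compound; below 10 was considered active.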 Calls of active or inactive are those of the source.

Assays:
Test in all cases: NCI-60 one-dose screen, 48 h (100 = growth as untreated, 0 = no growth, -100 = all killed)
Details in all cases: 10 µM unless noted
[1] = tested on: NCI-H23 lung
[2] = tested on: NCI-H226 lung
[3] = tested on: NCI-H322M lung
[4] = tested on: HOP-62 NSCLC
[5] = tested on: NCI-H460 lung
[6] = tested on: HOP-92 NSCLC
[7] = tested on: NCI-H522 lung
[8] = tested on: A549/ATCC NSCLC
[9] = tested on: 786-0 renal
[10] = tested on: COLO 205 colon
[11] = tested on: DU-145 prostate
[12] = tested on: K-562 leukemia
[13] = tested on: MALME-3M melanoma
[14] = tested on: MDA-MB-231 breast
[15] = tested on: RXF 393 renal
[16] = tested on: SF-268 CNS
[17] = tested on: SF-295 CNS
[18] = tested on: SF-539 CNS
[19] = tested on: UACC-257 melanoma
[20] = tested on: M14 melanoma

Measured: growth

O=[N+]([O-])c1cccc(-c2nc3sccn3c2-c2ccnc(NCCCNS(=O)(=O)c3cccc(F)c3)n2)c1
inactive: [3] 45.2% | [4] 13.1% | [5] 16.3% | [6] 46.3% | [9] 43.4% | [14] 47.6% | [15] 52% | [16] 11.8% | [18] 34.8%
active: [1] -9.68% | [2] -5.67% | [7] -8.69% | [8] 7.27% | [10] -2.26% | [11] 9.77% | [12] 4.26% | [13] -10.6% | [17] 5.83% | [19] -15.2% | [20] -1.16%

CCOC(=O)Cc1cnn(C)c1NC(=O)c1ccc(Cl)cc1NC(C)=O
inactive: [1] 104% | [2] 98.6% | [3] 79.1% | [4] 96.4% | [5] 119% | [6] 91.4% | [7] 95.4% | [8] 103% | [9] 98.4% | [10] 110% | [11] 110% | [12] 103% | [13] 105% | [14] 112% | [15] 115% | [16] 98.7% | [17] 101% | [18] 101% | [19] 105% | [20] 101%

Cc1cc2cc3cc(C)c(N(C)C)cc3[n+](C)c2cc1N(C)C
inactive: [1] 28.3% | [2] 51.6% | [3] 25.4% | [4] 30% | [5] 10.9% | [8] 25.8% | [9] 26.7% | [11] 24.2% | [12] 44.7% | [13] 19.9% | [14] 57.1% | [15] 25% | [16] 11.7% | [17] 16.6% | [20] 41.2%
active: [6] -34.6% | [7] -5.03% | [10] -19.2% | [18] 9.99%

CCCCCC(=O)Oc1ccc(/C(=C(\C)c2ccccc2)c2ccc(OCCN(CC)CC)cc2)cc1
inactive: [1] 79.8% | [2] 93.3% | [3] 81% | [4] 91.7% | [5] 52.3% | [6] 52.8% | [7] 62.4% | [8] 67.7% | [9] 57.4% | [10] 15% | [11] 103% | [12] 12.2% | [13] 65.3% | [14] 84.8% | [15] 66.9% | [16] 71.5% | [17] 79.5% | [18] 46.8%
active: [19] 7.01% | [20] 8.98%

Cc1ccc(N)cc1F
inactive: [1] 94.6% | [2] 101% | [3] 101% | [4] 84.1% | [5] 108% | [6] 109% | [7] 88.8% | [8] 99.8% | [9] 92.9% | [10] 168% | [11] 109% | [12] 99.1% | [13] 93.5% | [14] 82% | [15] 104% | [16] 98.6% | [17] 110% | [18] 100% | [20] 88.2%

CC1=NNC(=O)C1C (centres undefined)
inactive: [1] 100% | [2] 93.5% | [3] 585% | [4] 87.4% | [5] 114% | [6] 102% | [7] 85.9% | [8] 98.6% | [9] 103% | [10] 110% | [11] 104% | [12] 97.3% | [13] 467% | [14] 109% | [15] 90.5% | [16] 107% | [17] 110% | [18] 111% | [20] 96.8%

CCN(CC)Cc1cc(Nc2c3ccccc3nc3cc(Cl)ccc23)ccc1O
active: [1] -82.6% | [2] -47.5% | [3] -40.9% | [4] -65.2% | [5] -73.6% | [6] -33.1% | [7] -80.8% | [8] -37.6% | [9] -55.1% | [10] -100% | [11] -16.2% | [12] -40.8% | [13] -91.4% | [14] -65.2% | [15] -91.4% | [16] -76.9% | [17] -38.3% | [18] -100% | [19] -94.8% | [20] -99.6%

COC(=S)SCN(CSC(=S)OC)c1ccc(Cl)cc1
inactive: [1] 80% | [2] 69.9% | [3] 76.1% | [4] 76.9% | [5] 87% | [6] 74.7% | [7] 79.9% | [8] 81.6% | [9] 94.3% | [10] 111% | [11] 110% | [12] 90.1% | [13] 75.1% | [14] 66.1% | [15] 95.3% | [16] 94.2% | [17] 84.8% | [18] 84.8% | [20] 77%

Cc1cc(N/N=C/c2nc(-c3ccc(Cl)cc3)oc2C)c2cc(Cl)ccc2n1
inactive: [1] 111% | [2] 98.4% | [3] 79.1% | [4] 103% | [6] 69.5% | [8] 21.9% | [10] 83.7% | [11] 34.3% | [14] 63.8% | [15] 83.3% | [16] 74.8% | [17] 98.6% | [18] 69.5% | [19] 101%
active: [5] -62.5% | [7] -1.87% | [9] -39.8% | [12] -15.8% | [13] -14.2% | [20] 8.84%

CCC(=O)OCc1cccc(OC)c1
inactive: [1] 107% | [2] 97.9% | [3] 108% | [4] 87.9% | [5] 95.8% | [6] 76.4% | [7] 94.5% | [8] 113% | [9] 102% | [10] 111% | [11] 111% | [12] 62.4% | [13] 116% | [14] 97.4% | [15] 103% | [16] 107% | [17] 104% | [18] 98% | [20] 96.3%

CCCCCCCCSC1=CC(=O)C(OC)=C(OC)C1=O
active: [6] -31.3% | [7] -97.8% | [12] 3.59% | [13] -53.4% | [15] -69.7% | [19] -35.3%
inactive: [1] 26.6% | [2] 80.9% | [3] 89.4% | [4] 91.3% | [5] 45.9% | [8] 57.2% | [9] 61.9% | [10] 37.1% | [11] 68.5% | [14] 24.2% | [16] 43.6% | [17] 74.1% | [20] 26.6%

COc1ccc(CN(c2ccc(C)cc2)C2OC(=O)c3ccccc32)cc1OC (centres undefined)
inactive: [1] 106% | [2] 91.1% | [3] 99.6% | [4] 106% | [5] 101% | [6] 91.3% | [7] 97.2% | [8] 88.3% | [9] 98.5% | [10] 138% | [11] 115% | [12] 99.6% | [13] 104% | [14] 117% | [15] 104% | [16] 113% | [17] 100% | [19] 95% | [20] 110%

COc1cc(OC)c(/C=C/S(=O)(=O)Cc2cnc(OC)c(N)c2)c(OC)c1
active: [5] 9.05% | [7] -2.15% | [8] 9.4% | [10] -49.2% | [11] 1.99% | [12] 9.4% | [17] 2.57%
inactive: [1] 30.8% | [2] 64.3% | [3] 33.2% | [4] 23.8% | [6] 85.9% | [9] 16.2% | [13] 67.3% | [14] 11.9% | [15] 45.5% | [16] 38% | [19] 62.4% | [20] 10.1%

N=c1c2ccccc2nc2n1CCCCC2
inactive: [1] 102% | [2] 102% | [3] 112% | [4] 105% | [5] 113% | [6] 133% | [7] 116% | [8] 101% | [9] 119% | [10] 104% | [11] 118% | [12] 121% | [13] 107% | [14] 110% | [15] 110% | [16] 106% | [17] 109% | [19] 110% | [20] 108%

COc1ccc(-c2c(C)noc2-c2ccc(O)cc2O)cc1
inactive: [1] 81.4% | [2] 101% | [3] 94% | [4] 118% | [5] 54.3% | [6] 104% | [7] 69.5% | [8] 75.3% | [9] 97.9% | [10] 121% | [11] 64.4% | [12] 39.6% | [13] 103% | [14] 108% | [15] 90.7% | [16] 82% | [17] 97.6% | [19] 111% | [20] 103%

CCOC(=O)c1c2c(n3ccc(NC(=O)CCN4CCOCC4)cc13)C(=O)c1ncccc1C2=O
inactive: [1] 16.7% | [2] 78.5% | [3] 14.3% | [4] 39.9% | [5] 11.1% | [6] 45.1% | [8] 40.4% | [9] 51.8% | [10] 37.9% | [11] 45.8% | [12] 19.8% | [13] 42.6% | [14] 26% | [15] 63% | [16] 39% | [17] 49.3% | [19] 32% | [20] 24.6%
active: [7] -20.5%
